Data on seven compounds can be found in PubChem BioAssay (Tox21).

Assay [1] concerns the target Progesterone receptor (Homo sapiens) (UniProt P06401). The assay can be described thus: qHTS assay to identify small molecule agonists of the progesterone receptor (PR) signaling pathway (AID 1346784; calls by dose curve; note: nearly all actives have a fitted effect of over 30% in size). Put shortly:
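PR-UAS-bla HEK 293T cells carrying a UAS-driven beta-lactamase reporter were seeded in medium with 2% charcoal-stripped FBS, preincubated 6 hr at 37C, then exposed to compounds in DMSO for 16 hr; agonism was read by LiveBLAzer B/G FRET fluorescence.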
In general terms: In qHTS, concentration-response curves come from the screen itself.

For assay [2] the target is unchanged. The assay can be described thus: qHTS assay to identify small molecule antagonists of the progesterone receptor (PR) signaling pathway (AID 1346795; active = well fitted inhibition curve with a large enough effect in the signal ratio in the repeat runs, not every such curve was filed as active; the % refers to the signal ratio). In a few lines: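 PR-UAS-bla HEK293T cells carrying a UAS-driven beta-lactamase reporter were plated in medium with 2% charcoal-stripped FBS and rested 6 hr at 37C. Compounds were added with 1 nM R5020 (final) for 16 hr, then FRET substrate loaded 2 hr at room temperature.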

A short description of assay [3]: qHTS assay to identify small molecule antagonists of the progesterone receptor (PR) signaling pathway - cell viability counter screen (AID 1346798). Note: series mostly up to about 92 µM; nearly all actives have a fitted effect of over 50% in size. In a few lines:
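PR-UAS-bla HEK293T cells in medium with 2% charcoal-stripped FBS were treated with compounds plus R5020 for 16 hr at 37C. Cell viability was then read by CellTiter-Glo luminescence after 30 min at room temperature in the same wells.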

A short description of assay [4]: qHTS assay to identify small molecule agonists of the progesterone receptor (PR) signaling pathway - cell viability counter screen (AID 1346799; calls by dose curve; note: nearly all actives have a fitted effect of over 45% in size). Put shortly:
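PR-UAS-bla HEK293T cells, 3,000 per well in medium with 2% charcoal-stripped FBS, were preincubated 6 hr at 37C, then exposed to compounds for 16 hr; viability was read as CellTiter-Glo luminescence after 30 min at room temperature.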

Assay [5] can be described thus: qHTS assay to identify small molecule agonists of the TGF-beta/Smad signaling pathway - cell viability counter screen (AID 1346829). Note: top concentration of the series differs between compounds; nearly all actives have a fitted effect of over 45% in size. In a few lines:
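In parallel with the Smad reporter read, viability of HEK 293T cells stably carrying SBE-bla is quantified by ATP luminescence following 5 hr compound treatment.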

Assay [6] is described as follows: qHTS assay to identify small molecule agonists of the TGF-beta/Smad signaling pathway (AID 1346859; active = well fitted activation curve with a large enough effect in the signal ratio in the repeat runs, not every such curve was filed as active; the % refers to the signal ratio; note: series mostly up to about 77 µM). In a few lines: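 HEK 293T cells stably carrying a beta-lactamase reporter driven by the Smad binding element were seeded overnight, exposed to DMSO-dissolved compounds for 5 hr at 37 C, 5% CO2, then loaded with FRET substrate for 2 hr at room temperature.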
In assay [7] the target is Thyrotropin-releasing hormone receptor (Homo sapiens) (UniProt P34981). The assay can be described thus: qHTS assay to identify small molecule antagonists of the thyrotropin-releasing hormone receptor (TRHR) signaling pathway (AID 1346877; active = well fitted inhibition curve with a large enough effect in the repeat runs, not every such curve was filed as active; note: series mostly up to about 51 µM). Put shortly:
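Antagonism is measured as suppression of the calcium response to 1 nM TRH in TRHR-HEK293 cells that have been dye-loaded for 2 h at 37 °C after overnight plating. Each compound is tested at 15 concentrations in triplicate.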

Assay [8] in a line: Human pregnane X receptor (PXR) small molecule agonists, qHTS cell viability counter screen (AID 1346977). Note: nearly all actives have a fitted effect of over 50% in size. In a few lines:
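PXR-Luc HepG2 cells in medium with 5% charcoal-stripped FBS were pre-incubated 5hr, then exposed to compounds for 24hr at 37C. Viability was read in the same wells by CellTiter-Fluor fluorescence, reagent added after 23hr with a 1hr incubation.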

Assay [9] in a line: Caspase-3/7 induction in HepG2 cells by small molecules, qHTS assay (AID 1346978). Note: nearly all actives have a fitted effect of over 15% in size. In a few lines: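 Caspase-3/7 induction was measured by Caspase-Glo 3/7 luminescence (30 min, room temperature) after a 17 hr compound exposure of wild-type HepG2 cells seeded at 2,000 per well and pre-incubated 5 hr.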
Assay [10] in a line: Caspase-3/7 induction in CHO-K1 cells by small molecules, qHTS cell viability counter screen (AID 1346979). Note: nearly all actives have a fitted effect of over 35% in size. In a few lines:
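Wild-type CHO-K1 cells were seeded at 1,500 per well, rested 5hr at 37 C, then exposed to compounds in DMSO. After 16hr, CellTiter-Fluor reagent was added and fluorescence read 1hr later as the viability measure.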

Assay [11] can be described thus: Caspase-3/7 induction in HepG2 cells by small molecules, qHTS cell viability counter screen (AID 1346981). Note: series mostly up to about 92 µM; nearly all actives have a fitted effect of over 30% in size. In a few lines:
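Cell viability is measured as a cytotoxicity counter screen alongside the Caspase-Glo 3/7 readout in identical wells. Wild-type HepG2 cells are treated with test compounds for 16 hr at 37 C before CellTiter-Fluor addition and a 1-hr incubation.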

Assay [12] addresses Nuclear receptor subfamily 1 group I member 2 (Homo sapiens) (UniProt O75469). The assay can be described thus: Human pregnane X receptor (PXR) small molecule agonists, qHTS assay (AID 1346982). Note: nearly all actives have a fitted effect of over 35% in size. Put shortly:
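Cells: HepG2 stably carrying PXR-Luc. Medium held 5% charcoal-stripped FBS. Compounds in DMSO added after 5 hr plating, incubated 24 hr, then luminescence quantified with ONE-Glo.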

The target in assay [13] is Cytochrome P450 2C19 (Homo sapiens) (UniProt P33261). Briefly: Cytochrome P450 Family 2 Subfamily C Member 19 (CYP2C19) small molecule antagonists: luciferase reporter qHTS assay (AID 1671197). Note: nearly all actives have a fitted effect of over 65% in size. Note: potency is the fitted concentration of half-maximal effect. Put shortly: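 Compounds were tested on CYP2C19 activity via proluciferin conversion to luciferin. The 37C, 1 h reaction followed NADPH addition; detection reagent stopped it.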
Cytochrome P450 2C19 (Homo sapiens), sequence (P33261 whole entry, looked up): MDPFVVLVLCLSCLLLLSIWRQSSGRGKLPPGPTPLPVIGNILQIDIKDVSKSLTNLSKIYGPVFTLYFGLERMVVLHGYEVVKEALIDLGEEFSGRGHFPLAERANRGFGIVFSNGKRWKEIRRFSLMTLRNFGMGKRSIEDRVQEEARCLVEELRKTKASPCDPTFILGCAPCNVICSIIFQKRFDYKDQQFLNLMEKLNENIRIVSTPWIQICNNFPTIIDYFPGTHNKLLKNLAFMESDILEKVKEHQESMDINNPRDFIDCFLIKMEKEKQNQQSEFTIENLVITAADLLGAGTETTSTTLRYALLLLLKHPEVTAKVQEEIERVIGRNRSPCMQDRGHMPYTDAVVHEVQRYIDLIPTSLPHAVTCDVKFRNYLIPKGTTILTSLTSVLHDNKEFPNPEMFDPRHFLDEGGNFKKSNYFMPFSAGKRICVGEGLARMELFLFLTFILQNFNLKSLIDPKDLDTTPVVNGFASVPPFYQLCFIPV
On the technique in general: Reporter assays use an easily measured gene product as a stand-in for the process of interest.

The nature of assay [14]: qHTS assay to identify small molecule antagonists of the TGF-beta/Smad signaling pathway - cell viability counter screen (AID 1346824). Note: nearly all actives have a fitted effect of over 50% in size. In a few lines: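 Cytotoxicity counter-screen run in the same wells as the beta-lactamase Smad reporter read: CellTiter-Glo luminescence after 30 min at room temperature. HEK 293T SBE-bla cells had 5 hr compound exposure at 37 C with TGF-beta1 (0.25 ng/mL stock).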

The target in assay [15] is Thyrotropin-releasing hormone receptor (Homo sapiens) (UniProt P34981). Briefly: qHTS assay to identify small molecule agonists of the thyrotropin-releasing hormone receptor (TRHR) signaling pathway (AID 1346891; calls by dose curve; note: series mostly up to about 58 µM). Put shortly:
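TRHR-expressing HEK293 cells were plated 18 h at 37 °C/5% CO2, loaded with calcium dye 2 h at 37 °C, then given compound in DMSO; fluorescence was read kinetically for 3 min at 1 s intervals.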

Assay [16] can be described thus: Caspase-3/7 induction in CHO-K1 cells by small molecules, qHTS assay (AID 1346980). Note: nearly all actives have a fitted effect of over 15% in size. Put shortly:
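Luminescent Caspase-Glo 3/7 read (30min, room temperature) quantified apoptosis induction. Cells were wild-type CHO-K1, treated with compound for 17hr at 37 C and 5% CO2.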

Assay [17] addresses Cytochrome P450 2D6 (Homo sapiens) (UniProt P10635). Briefly: Cytochrome P450 Family 2 Subfamily D Member 6 (CYP2D6) small molecule antagonists: luciferase reporter qHTS assay (AID 1671196). Note: series mostly up to about 120 µM; nearly all actives have a fitted effect of over 50% in size. Put shortly:
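Enzyme and proluciferin substrate were first combined with test chemical for 10 min at room temperature. Adding NADPH regeneration solution started a 1 h reaction, stopped with luciferin detection reagent and read by luminescence 20 min later.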

Assay [18] addresses Nuclear receptor subfamily 1 group I member 2 (Rattus norvegicus) (UniProt Q9R1A7). Briefly: Rat pregnane X receptor (rPXR) activation by small molecules, qHTS assay (AID 1346983). Note: nearly all actives have a fitted effect of over 20% in size. As to conditions: rPXR luciferase reporter cells, One-Glo luminescence, 24 h; max activation: stronger effect = higher value. Put shortly: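 Luminescent readout (One-Glo luciferase, 30 min room temperature) followed 24 hr compound treatment at 37 C of rPXR cells plated 2,000 per well and preincubated 5hr; qHTS format with compounds delivered in DMSO.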

The target of assay [19] is Nuclear receptor subfamily 1 group I member 2 (Homo sapiens) (UniProt O75469). Briefly: CYP3A4 induction through human pregnane X receptor (PXR) by small molecules, qHTS assay (AID 1346984). Note: nearly all actives have a fitted effect of over 40% in size. In a few lines: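 Quantitative HTS in DPX-2 cells, i.e. HepG2 transfected with PXR response element and CYP3A4-promoter luciferase. Compounds in DMSO incubated 24hr at 37C; then P450-Glo CYP3A4 substrate, 3uM final, 3hr; One-Glo luminescence.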
Nuclear receptor subfamily 1 group I member 2 (Homo sapiens), sequence (O75469 whole entry, looked up): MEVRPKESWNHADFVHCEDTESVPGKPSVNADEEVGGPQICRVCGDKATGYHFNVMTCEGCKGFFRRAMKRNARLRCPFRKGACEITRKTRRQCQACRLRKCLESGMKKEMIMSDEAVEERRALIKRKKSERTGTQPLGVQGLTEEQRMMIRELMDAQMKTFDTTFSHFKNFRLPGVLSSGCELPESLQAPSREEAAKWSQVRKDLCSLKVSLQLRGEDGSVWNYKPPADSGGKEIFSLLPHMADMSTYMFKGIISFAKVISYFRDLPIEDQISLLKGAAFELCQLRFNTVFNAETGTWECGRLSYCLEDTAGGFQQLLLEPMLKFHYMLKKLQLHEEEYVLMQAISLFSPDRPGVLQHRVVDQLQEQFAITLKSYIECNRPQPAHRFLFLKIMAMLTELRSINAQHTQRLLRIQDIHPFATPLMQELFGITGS

Assay [20] shares this target. Briefly: Human pregnane X receptor (PXR) activation by small molecules, qHTS assay (AID 1346985). Note: nearly all actives have a fitted effect of over 40% in size. In a few lines: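 DPX-2 cells (HepG2 co-transfected with a PXR response element and a CYP3A4-promoter luciferase construct) were seeded at 2,000 per well, rested 5 hr at 37C, then exposed to DMSO-dissolved compounds for 24 hr. Activation was read as luciferase luminescence.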

A number with no mark means an inactive call. Results filed as inconclusive are left out. The source made the active and inactive calls. Unless noted, calls come from the whole dose curve; as a rule, active = well fitted curve in the direction sought with a large enough effect in the repeat runs; inconclusive = weak or mixed curves; inactive = no such curve, though single readings can be large; an effect the other way counts as inactive or inconclusive.
% is set by controls: 0 for no effect and ±100 for the full control effect.

Progesterone receptor (Homo sapiens), sequence (P06401 whole entry, looked up): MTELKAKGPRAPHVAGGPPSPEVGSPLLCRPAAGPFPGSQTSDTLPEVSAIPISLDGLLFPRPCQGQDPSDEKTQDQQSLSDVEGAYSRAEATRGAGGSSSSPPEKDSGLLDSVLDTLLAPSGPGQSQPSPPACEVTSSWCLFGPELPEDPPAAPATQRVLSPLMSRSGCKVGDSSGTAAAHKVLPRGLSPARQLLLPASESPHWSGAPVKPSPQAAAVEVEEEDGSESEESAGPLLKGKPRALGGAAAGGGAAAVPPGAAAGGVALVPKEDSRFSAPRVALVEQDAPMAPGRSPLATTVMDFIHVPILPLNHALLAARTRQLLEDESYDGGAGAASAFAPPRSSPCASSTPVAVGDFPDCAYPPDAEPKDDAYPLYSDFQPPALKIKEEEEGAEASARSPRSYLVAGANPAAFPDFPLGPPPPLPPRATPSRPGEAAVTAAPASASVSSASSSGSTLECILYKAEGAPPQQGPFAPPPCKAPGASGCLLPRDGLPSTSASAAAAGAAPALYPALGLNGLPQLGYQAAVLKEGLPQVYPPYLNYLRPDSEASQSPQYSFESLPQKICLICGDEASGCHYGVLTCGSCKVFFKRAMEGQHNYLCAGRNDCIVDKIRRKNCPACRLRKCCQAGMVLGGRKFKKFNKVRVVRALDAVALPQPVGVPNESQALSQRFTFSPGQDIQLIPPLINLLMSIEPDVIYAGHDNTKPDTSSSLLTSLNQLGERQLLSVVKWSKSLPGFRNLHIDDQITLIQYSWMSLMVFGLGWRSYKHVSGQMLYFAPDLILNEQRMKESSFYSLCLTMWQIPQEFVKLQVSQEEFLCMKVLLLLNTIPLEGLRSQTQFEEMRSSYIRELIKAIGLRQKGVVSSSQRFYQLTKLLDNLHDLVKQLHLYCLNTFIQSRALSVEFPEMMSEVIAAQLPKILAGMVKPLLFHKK
Thyrotropin-releasing hormone receptor (Homo sapiens), sequence (P34981 whole entry, looked up): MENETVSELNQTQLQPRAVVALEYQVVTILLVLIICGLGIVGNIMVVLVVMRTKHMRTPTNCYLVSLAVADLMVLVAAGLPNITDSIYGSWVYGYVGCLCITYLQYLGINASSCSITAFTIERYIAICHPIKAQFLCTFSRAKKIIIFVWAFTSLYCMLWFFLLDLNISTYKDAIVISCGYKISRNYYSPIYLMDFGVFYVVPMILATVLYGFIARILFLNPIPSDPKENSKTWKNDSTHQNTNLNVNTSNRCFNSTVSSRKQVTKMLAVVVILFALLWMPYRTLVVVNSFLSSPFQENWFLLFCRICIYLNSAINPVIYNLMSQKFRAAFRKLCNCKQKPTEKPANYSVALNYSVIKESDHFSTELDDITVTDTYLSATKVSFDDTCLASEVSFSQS
Cytochrome P450 2D6 (Homo sapiens), sequence (P10635 whole entry, looked up): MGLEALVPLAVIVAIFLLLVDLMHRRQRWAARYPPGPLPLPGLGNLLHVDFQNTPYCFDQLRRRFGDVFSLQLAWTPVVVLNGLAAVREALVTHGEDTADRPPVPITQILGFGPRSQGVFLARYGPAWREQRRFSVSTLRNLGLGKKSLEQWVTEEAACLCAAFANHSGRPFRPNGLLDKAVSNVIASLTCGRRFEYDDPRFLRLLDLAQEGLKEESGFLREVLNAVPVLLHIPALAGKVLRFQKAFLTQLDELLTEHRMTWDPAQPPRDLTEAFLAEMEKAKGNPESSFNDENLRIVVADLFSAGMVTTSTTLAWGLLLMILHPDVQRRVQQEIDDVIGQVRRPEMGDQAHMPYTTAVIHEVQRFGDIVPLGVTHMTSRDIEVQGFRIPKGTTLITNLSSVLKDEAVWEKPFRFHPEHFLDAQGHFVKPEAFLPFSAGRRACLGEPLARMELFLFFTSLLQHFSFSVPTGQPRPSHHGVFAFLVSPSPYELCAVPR
Nuclear receptor subfamily 1 group I member 2 (Rattus norvegicus), sequence (Q9R1A7 whole entry, looked up): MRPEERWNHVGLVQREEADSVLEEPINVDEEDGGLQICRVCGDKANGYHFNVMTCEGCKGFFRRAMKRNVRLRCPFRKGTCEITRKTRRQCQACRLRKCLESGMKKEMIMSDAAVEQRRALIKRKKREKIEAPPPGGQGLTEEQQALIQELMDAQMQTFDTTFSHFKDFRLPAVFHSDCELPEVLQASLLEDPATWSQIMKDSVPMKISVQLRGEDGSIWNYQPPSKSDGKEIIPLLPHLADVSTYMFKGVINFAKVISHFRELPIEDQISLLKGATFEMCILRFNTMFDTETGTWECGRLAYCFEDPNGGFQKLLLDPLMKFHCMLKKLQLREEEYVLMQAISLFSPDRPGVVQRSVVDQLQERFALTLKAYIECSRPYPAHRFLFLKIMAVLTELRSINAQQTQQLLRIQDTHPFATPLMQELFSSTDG

Take `O=C(O)c1cccc(Cl)n1`: the compound was classed as inactive in [1]. In addition, the Potency result in [2], in assay [3], in assay [4], in assay [5], in assay [6] and in assay [7] was “inactive” in each case. The Potency entry in assay [8], in assay [9], in assay [10], in [11], in assay [12] and in [13] was “inactive” throughout.

Consider `[O]=[Zr]`, for which the compound was classed as inactive in assay [1]. The Potency entry in [2], in assay [3], in assay [4], in assay [14], in assay [6] and in [7] was “inactive” throughout. The Potency result in [15], in assay [8], in [9], in [10], in assay [16] and in assay [11] was “inactive” in each case. Also, the Potency result in assay [12] was “inactive”.

Turning to `CCOC(=O)CN`, in assay [1], the compound was called inactive. For the same compound, the Potency result in assay [2], in assay [3], in assay [4], in assay [14], in assay [5] and in assay [6] was “inactive” in each case. Besides, the Potency entry in assay [8], in assay [9], in assay [10], in [16], in assay [11] and in [12] was “inactive” in each case. Moreover, in assay [13], the Potency entry is “inactive”.

Turning to `Cc1cc(=O)[nH]c(=O)[nH]1`, the outcome in [1] was inactive. The Potency entry in [2], in assay [3], in assay [4], in [5], in assay [6] and in assay [7] was “inactive” in each case. In addition, the Potency entry in assay [15], in assay [8], in assay [9], in assay [10], in assay [16] and in assay [11] was “inactive” each time. Besides, the Potency entry in assay [12] and in [17] was “inactive” in each case.

Turning to `CC(C)(C)c1cc(CCC(=O)NCCCCCCNC(=O)CCc2cc(C(C)(C)C)c(O)c(C(C)(C)C)c2)cc(C(C)(C)C)c1O`, in assay [1], the compound was called inactive. Besides, the Potency result in assay [2], in assay [3], in assay [4], in assay [5], in [6] and in assay [7] was “inactive” throughout. The Potency entry in assay [15], in assay [8], in assay [9], in assay [10], in assay [16] and in assay [11] was “inactive” each time. Further, in assay [12], the Potency entry is “inactive”.

Regarding `O=C1OC(OC(=O)c2cccnc2Nc2cccc(C(F)(F)F)c2)c2ccccc21` (configuration not stated), the result in assay [1] was inactive. Also, the Potency result in [2], in assay [3], in [4], in [5], in assay [6] and in assay [8] was “inactive” throughout. The Potency entry in assay [9], in assay [10], in assay [16], in assay [12], in [19] and in [20] was “inactive” each time. For the same compound, the max activation in assay [18] is -3.51%.

In the case of `CC(COC(=O)c1ccccc1)OC(=O)c1ccccc1` (configuration not stated), the result in assay [1] was inactive. The Potency result in assay [2], in assay [3], in assay [4], in assay [14], in [5] and in assay [6] was “inactive” each time. For the same compound, the Potency entry in assay [8], in [9], in assay [10], in assay [11] and in assay [12] was “inactive” each time. In addition, the Potency in [13] was 20 µM (active).
